# Measured values taken from the supplement of paper PMC6555819.
# What was measured:
# Test in all cases: PBM binding z-score (relative to random genomic background probes); higher = stronger binding; sequences stand for … in GC…GCGATTGACAGCGTAGAATGAAGG
# [1] = tested on: PPARg:RXRa DBDmut IVT, anti-RXR (DBD mutation: RXRa K156A/R161A, NR concentration 270 nM, RXRa partner concentration 90 nM)
# Summary of the method: (§1)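 Binding z-scores take random background probes as their reference. They come from custom Agilent 4×180K protein-binding microarrays incubated 1 h with ligand-free nuclear receptor dimers, with antibodies against each partner (one per run) detecting binding. Scanned fluorescence was regression-normalized.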
# [2] = tested on: PPARg:RXRa IVT, anti-PPARg (NR concentration 270 nM, RXRa partner concentration 90 nM)
# Summary of the method: as §1
# [3] = tested on: PPARg DBDmut:RXRa IVT, anti-PPARg (DBD mutation: PPARg1 K132A/R137A, NR concentration 270 nM, RXRa partner concentration 90 nM)
# Summary of the method: as §1
# [4] = tested on: PPARg DBDmut IVT, anti-PPARg (DBD mutation: PPARg1 K132A/R137A, NR concentration 270 nM)
# Summary of the method: as §1
# [5] = tested on: PPARg homodimer (NR concentration 180 nM)
# Summary of the method: as §1
# [6] = tested on: PXR:RXRa (NR concentration 270 nM, RXRa partner concentration 90 nM)
# Summary of the method: as §1
# [7] = tested on: PXR homodimer (NR concentration 270 nM)
# Summary of the method: as §1
# [8] = tested on: RARa:RXR (NR concentration 270 nM, RXRa partner concentration 90 nM)
# Summary of the method: as §1
# [9] = tested on: RARa homodimer (NR concentration 270 nM)
# Summary of the method: as §1
# [10] = tested on: RARb:RXRa (NR concentration 270 nM, RXRa partner concentration 90 nM)
# Summary of the method: as §1
# [11] = tested on: RARb homodimer (NR concentration 270 nM)
# Summary of the method: as §1
# [12] = tested on: RARg:RXRa (NR concentration 270 nM, RXRa partner concentration 90 nM)
# Summary of the method: as §1
# [13] = tested on: RARg homodimer (NR concentration 270 nM)
# Summary of the method: as §1
# [14] = tested on: RXRa DBDmut IVT, anti-RXR (DBD mutation: RXRa K156A/R161A, NR concentration 90 nM)
# Summary of the method: as §1
# [15] = tested on: RXRa homodimer (NR concentration 180 nM)
# Summary of the method: as §1
# [16] = tested on: THRa:RXRa (NR concentration 90 nM, RXRa partner concentration 90 nM)
# Summary of the method: as §1
# [17] = tested on: THRa homodimer (NR concentration 90 nM)
# Summary of the method: as §1
# [18] = tested on: VDR homodimer (NR concentration 270 nM)
# Summary of the method: as §1
Sequence,PBM binding z-score [1],PBM binding z-score [2],PBM binding z-score [3],PBM binding z-score [4],PBM binding z-score [5],PBM binding z-score [6],PBM binding z-score [7],PBM binding z-score [8],PBM binding z-score [9],PBM binding z-score [10],PBM binding z-score [11],PBM binding z-score [12],PBM binding z-score [13],PBM binding z-score [14],PBM binding z-score [15],PBM binding z-score [16],PBM binding z-score [17],PBM binding z-score [18]
CCTTACGTGTCACTCCAGGTTATAGCATCGGAGT,1.84,1.44,0.74,0.788,1.64,1.44,0.593,0.864,1.76,1.16,1.36,0.925,1.27,1.09,0.845,3.43,1.14,1.24
TCATATAGGTAAACAGGTTAAAGTCCGTAAGTTA,4.76,4.3,1.02,1.02,1.31,1.29,0.911,1.79,1.77,0.998,1.19,1.04,0.666,1.85,1.62,1.26,0.613,1.01
CGAACTAGGTCCGAACAGGACAGTGAAGGATGAT,1.53,0.592,-1.02,-0.172,-1.32,-0.715,-0.581,-0.746,-0.281,-0.345,-0.462,-0.22,0.235,0.44,-0.527,0.105,-0.912,-0.155
ATCTCTAGGTAAGAATCAGTTCAGTGAAGAACGC,1.32,0.899,0.992,1.06,1.4,1.05,1.2,0.793,2.09,0.435,0.542,0.529,0.6,0.634,0.2,0.888,0.68,1.52
GCTTGTAGATCAAGGGTAAGAAAGACTAAGCTAA,1.15,1.03,-0.364,-0.778,0.0991,-0.426,-0.45,-0.346,-0.786,-0.0761,-0.585,-0.317,-0.393,-0.509,-0.00933,-0.138,-0.974,-0.486
TCTAGTAGATCAACAGGAGGTTAAGAAAGATCGA,1.67,0.911,0.0951,-0.146,0.637,0.739,0.18,1.05,0.751,0.445,0.413,0.662,0.244,0.766,0.901,0.727,-0.505,0.097
ACTGACAGGTGAGTGAAGGTAACTCAGCTGGACG,0.237,1.07,0.18,-0.257,-0.647,-0.21,-0.633,0.381,-0.0244,0.482,0.153,0.285,0.606,-0.285,0.3,1.74,-0.42,-0.23
GCTATTAGTTGACAGGGCAACCGAATGATTCTCG,0.297,0.029,0.0418,0.353,0.467,-0.171,0.105,-0.228,0.00268,0.489,0.837,0.251,0.693,0.605,0.324,-0.129,-0.0185,-0.0905
GGAACGAGGGCAAGTTGATTGCAGAGTTTGATGG,3.51,2.76,0.164,-0.675,0.268,0.704,0.465,0.608,-0.397,2.69,1.5,1.62,2.18,2.56,0.967,1.38,-0.0249,2.02
CGAACTAGGTCATGGACAGGACAGTGAATAGTAA,8.1,8.31,3.01,0.998,1.68,1.65,-0.17,2.55,0.249,3.88,2.93,5.08,4.95,1.42,3.41,3.13,0.909,0.49
TAGTCTAGGTCATGGGCCAGTATACCACGCGAAC,5.8,6.96,3.12,2.31,2.49,1.57,0.209,2.78,0.751,3.95,3.09,4.03,4.4,0.663,3.44,3.3,2.25,0.773
TGAATGAGGTTAAAGATCGGGGAACGTGGCGTCG,2.68,3.12,1.11,-0.0519,0.857,1.55,0.231,2.5,0.262,2.15,0.987,2.41,1.24,1.35,3.31,2.55,0.447,0.818
CGAACTAGGTCATCTAGGACAGTGAATACATTGA,8.06,8.21,3.51,1.83,2.99,1.73,0.602,2.23,0.753,3.92,2.74,4.13,4.96,2.2,2.99,3.3,1.49,1.48
TCATATAGGTAAATGCTAGGTGAAACTCCGATCT,4.38,2.75,0.957,1.1,0.711,0.57,0.499,0.959,0.953,0.548,0.638,0.657,0.3,1.3,0.917,1.65,0.67,0.32
CCTACTGGGCAAAAGGTCATTGATTCCAATGCTC,2.57,5.1,-0.086,-0.781,3.07,4.91,1.5,5.73,1.77,4.35,4.53,5.81,5.23,0.966,6.04,3.09,0.51,1.72
